Laboratory results from paper PMC5540273 (PLoS ONE, 2017).

How the values were obtained:
Conditions in all cases: concentration: 1 μM, replicates: in singlicate; n = 1
PCTK2 = system: T1, PCTK2
T1 construct: gene CDK17

PCTK3 = system: T2, PCTK3
T2 construct: gene CDK18

PDGFRA = system: PDGFRA
PDGFRB = system: PDGFRB
PDPK1 = system: PDPK1
PFTAIRE2 = system: PFTAIRE2
PFTK1 = system: T3, PFTK1
T3 construct: gene CDK14

PHKG1 = system: PHKG1
PHKG2 = system: PHKG2
PIK3C2B = system: PIK3C2B
PIK3C2G = system: PIK3C2G
PIK3CA = system: PIK3CA
PIK3CB = system: PIK3CB
PIK3CD = system: PIK3CD
PIK3CG = system: PIK3CG
PIK4CB = system: T4, PIK4CB
T4 construct: gene PI4KB

PIKFYVE = system: PIKFYVE
PIM1 = system: PIM1
PIM2 = system: PIM2
PIM3 = system: PIM3
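Note: KINOMEscan kinase panel screen.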

Compound	%Inh (PCTK2)	%Inh (PCTK3)	%Inh (PDGFRA)	%Inh (PDGFRB)	%Inh (PDPK1)	%Inh (PFTAIRE2)	%Inh (PFTK1)	%Inh (PHKG1)	%Inh (PHKG2)	%Inh (PIK3C2B)	%Inh (PIK3C2G)	%Inh (PIK3CA)	%Inh (PIK3CB)	%Inh (PIK3CD)	%Inh (PIK3CG)	%Inh (PIK4CB)	%Inh (PIKFYVE)	%Inh (PIM1)	%Inh (PIM2)	%Inh (PIM3)
CC(=O)Nc1cn2nc(Oc3cccc(NC(=O)c4cccc(C(F)(F)F)c4)c3)ccc2n1	0%	6%	99.6%	100%	9%	0%	3%	31%	0%	0%	0%	0%	0%	0%	0%	0%	0%	9%	9%	0%
CSc1ccc(NC2=C(c3ccc(Cl)cc3)C(=O)NC2=O)cc1 [SB-317658]	0%	0%	3%	31%	17%	4%	8%	0%	0%	0%	15%	0%	24%	54%	0%	27%	0%	1%	0%	12%
CN(C)c1ncnc2nc[nH]c12 [SKF-31736]	0%	0%	0%	0%	0%	0%	5%	0%	0%	11%	0%	13%	0%	0%	8%	1%	21%	5%	0%	8%
CN1CCN(Cc2ccc(NC(=O)Nc3ccc(N(C)c4ccnc(Nc5ccc(CS(C)(=O)=O)cc5)n4)cc3)cc2)CC1.Cl [GW827654]	43%	0%	99.9%	99.9%	10%	22%	0%	19%	0%	0%	6%	0%	16%	0%	26%	30%	7%	0%	0%	45%
Nc1cccc(-c2ccc3c(N)n[nH]c3c2)c1 [GSK2193613]	19%	4%	9%	29%	0%	13%	30%	0%	11%	0%	0%	0%	40%	2%	0%	0%	0%	11%	0%	0%
COc1ccc(C2=C(Nc3cccc(O)c3)C(=O)NC2=O)cc1 [SB-390766]	0%	16%	0%	26%	0%	4%	13%	0%	21%	0%	0%	0%	0%	2%	0%	9%	0%	9%	0%	0%
Cc1ccc(NC(=O)c2ccnc(N3CCCCC3)c2)cc1-c1ccc(C(=O)NCC2CC2)cc1 [GW775610]	15%	0%	59%	98.3%	0%	19%	0%	0%	0%	18%	0%	0%	0%	0%	36%	8%	24%	0%	0%	0%
CCn1cnc2c(NCc3ccccc3)ncnc21 [SKF-96418]	0%	0%	0%	0%	0%	0%	0%	0%	0%	0%	0%	0%	0%	0%	0%	4%	23%	21%	0%	0%
CS(=O)(=O)c1cccc(CNc2nc(Nc3ccc4c(c3)CCC(=O)N4)ncc2C(F)(F)F)c1	0%	4%	15%	62%	32%	14%	10%	0%	3%	0%	9%	0%	3%	0%	0%	0%	28%	10%	0%	32%
COc1cccc(-c2nc(-c3ccccc3)[nH]c2-c2ccncc2)c1 [SB-610250]	0%	14%	0%	0%	0%	14%	16%	0%	0%	0%	0%	0%	0%	0%	0%	13%	63%	1%	0%	0%
Nc1ncnc2scc(-c3ccc(NC(=O)Cc4cc(F)ccc4F)cc3)c12.O=C(O)C(F)(F)F [SB-731254-M]	0%	13%	99.5%	99.9%	41%	0%	2%	6%	16%	22%	13%	0%	0%	0%	23%	22%	0%	0%	0%	19%
NCCC(NC(=O)c1cc(Br)c(-c2ccnc3[nH]ccc23)s1)c1ccccc1.O=C(O)C(F)(F)F.O=C(O)C(F)(F)F (centres unmarked) [GSK1307810]	16%	0%	25%	53%	28%	8%	0%	24%	12%	0%	0%	0%	6%	7%	2%	8%	9%	66%	95.5%	45%
Cc1ccc(NC(=O)c2cccc(N3CCCCC3)c2)cc1-c1ccc(C(=O)NCC2CC2)cc1 [GSK1917008]	0%	26%	34%	98.7%	5%	28%	33%	0%	0%	0%	45%	1%	0%	25%	0%	11%	0%	15%	0%	0%
Nc1ncc(-c2ccc3nccc(-c4ccncc4)c3c2)cc1S(=O)(=O)N1CCCCC1 [GSK1693850]	26%	0%	0%	22%	0%	48%	47%	0%	14%	100%	99.8%	100%	96.9%	100%	100%	95.9%	0%	8%	0%	0%
COc1cccc(CC(=O)N2CCc3cc(-c4cn(C)c5ncnc(N)c45)ccc32)c1 [GSK2608899]	0%	4%	88%	99.2%	20%	12%	0%	0%	0%	83%	0%	6%	14%	0%	27%	0%	0%	19%	0%	2%
COC(=O)Nc1nc2ccc(Oc3ccc(NC(=O)Nc4cc(C(F)(F)F)ccc4F)cc3)cc2[nH]1.Cl [GW654607]	10%	14%	96.6%	100%	0%	89%	47%	0%	0%	0%	0%	0%	17%	0%	3%	0%	0%	0%	0%	0%
Cl.O=C(Nc1ccc(Oc2ccc3[nH]c(NC(=O)c4ccco4)nc3c2)cc1)Nc1cc(C(F)(F)F)ccc1F [GW683134]	0%	8%	92.6%	100%	14%	27%	14%	0%	0%	100%	0%	100%	0%	8%	99.9%	18%	0%	0%	0%	0%

Compound	%Inh (PCTK2)	%Inh (PCTK3)	%Inh (PDGFRA)	%Inh (PDGFRB)	%Inh (PDPK1)	%Inh (PFTAIRE2)	%Inh (PFTK1)	%Inh (PHKG1)	%Inh (PHKG2)	%Inh (PIK3C2B)	%Inh (PIK3C2G)	%Inh (PIK3CA)	%Inh (PIK3CB)	%Inh (PIK3CD)	%Inh (PIK3CG)	%Inh (PIK4CB)	%Inh (PIKFYVE)	%Inh (PIM1)	%Inh (PIM2)	%Inh (PIM3)
Cc1ccccc1CC(=O)N1CCc2cc(-c3cn(C)c4ncnc(N)c34)ccc21 [GSK2603346]	0%	3%	64%	99.4%	67%	5%	3%	0%	0%	77%	0%	0%	0%	25%	0%	0%	0%	0%	0%	0%
Cc1ccc(O)cc1Nc1ccnc2cc(-c3ccc(CN4CCCCC4)o3)ccc12 [GW557777]	0%	8%	95.3%	99.7%	0%	0%	15%	9%	7%	0%	16%	0%	0%	0%	0%	0%	0%	0%	2%	7%
COc1cc(Nc2nccc(N3CCC(NC(=O)Nc4ccc5c(c4)OCO5)C3)n2)cc(OC)c1OC (centres unmarked) [GSK1379766]	38%	31%	11%	60%	0%	8%	0%	0%	0%	8%	0%	3%	0%	50%	13%	80%	10%	0%	0%	0%
COc1cccc2c(-c3ccncc3)c(-c3ccc(F)cc3)nn12 [GW468513]	11%	0%	0%	21%	10%	5%	0%	18%	0%	0%	0%	0%	0%	11%	0%	0%	0%	9%	0%	0%
CCOc1nccc(-c2c(-c3ccc(F)cc3)ncn2C2CCNCC2)n1 [SB-249175]	5%	17%	13%	8%	6%	0%	20%	0%	0%	23%	1%	9%	0%	18%	45%	3%	7%	0%	3%	5%
Cl.Cl.NC(CNC(=O)c1cc(Br)c(-c2ccnc3[nH]ccc23)s1)c1ccccc1 (centres unmarked) [GSK1322949]	14%	0%	8%	63%	76%	40%	22%	74%	56%	0%	0%	1%	0%	0%	22%	0%	0%	40%	0%	34%
Cc1ccc(-c2ccc3occ(-c4ccc(S(C)=O)cc4)c3c2)nn1 (centres unmarked)	0%	0%	0%	0%	16%	0%	6%	0%	16%	0%	18%	0%	0%	2%	8%	0%	3%	4%	9%	4%
COc1cc(Nc2ccnc3cc(-c4ccncc4)ccc23)cc(OC)c1OC.Cl [GW494610]	0%	0%	73%	97.2%	0%	12%	0%	15%	0%	0%	0%	0%	0%	0%	0%	0%	0%	11%	0%	0%
Cc1cccc(Nc2nc(N[C@H]3CCCC[C@H]3N)ncc2C(N)=O)c1.Cl [GSK986310]	17%	24%	12%	80%	3%	24%	29%	33%	44%	0%	0%	0%	0%	0%	3%	0%	0%	43%	56%	88%
O=C(O)C(F)(F)F.O=c1[nH]ccc2nc(N[C@@H]3CCNC3)nc(Nc3ccc4c(c3)S(=O)(=O)CC4)c12 [GSK2181306]	71%	38%	94.1%	99.6%	93.5%	14%	14%	96.9%	93.7%	12%	23%	9%	100%	34%	86%	0%	0%	89%	96.6%	99%
Cc1cccc(Nc2nc(NCCN)ncc2C(N)=O)c1 [GSK1292139]	0%	0%	51%	89%	0%	16%	0%	42%	63%	0%	0%	0%	0%	2%	2%	22%	0%	28%	35%	58%
c1ccc(Oc2ccc(Nc3ccnc4cc(-c5ccc(CN6CCCCC6)o5)ccc34)cc2)nc1 [GW567143]	0%	11%	82%	98.6%	0%	7%	9%	5%	0%	0%	0%	0%	0%	0%	0%	0%	0%	0%	0%	0%
CN(c1ccc(NC(=O)N2CCN(CCCN3CCOCC3)CC2)cc1)c1ccnc(Nc2ccc(CS(C)(=O)=O)cc2)n1.Cl [GW830899]	10%	0%	73%	99.4%	2%	14%	0%	40%	0%	0%	0%	0%	0%	0%	0%	100%	0%	16%	0%	0%
O=C(Nc1n[nH]c2nc(-c3cccc(O)c3)ccc12)C1CC1 [SB-711805]	35%	0%	52%	50%	5%	21%	4%	0%	0%	4%	16%	0%	0%	0%	17%	12%	15%	11%	81%	10%
O=C(Nc1n[nH]c2nc(-c3ccccc3)ccc12)C1CC1 [SB-708999]	23%	36%	16%	31%	34%	8%	29%	12%	1%	0%	9%	11%	0%	41%	5%	0%	28%	0%	16%	0%
CCNc1nccc(-c2c(-c3ccc(F)cc3)ncn2C2CCN(C)CC2)n1	0%	0%	0%	0%	15%	0%	1%	1%	12%	1%	26%	0%	0%	0%	10%	0%	0%	6%	4%	30%
Cc1cc(-c2c(-c3ccc(F)cc3)ncn2CCCN2CCOCC2)nc(N)n1 [SB-222517]	0%	0%	0%	16%	0%	0%	0%	12%	0%	28%	20%	23%	0%	0%	36%	46%	0%	11%	26%	15%
